Records with an inconclusive call do not appear. The source made the active and inactive calls. Unless noted, the call rests on the fitted dose curve; in most records, active means well fitted curve in the direction sought with a large enough effect in the repeat runs; inconclusive means weak or mixed curves; inactive means no such curve, though single readings can be large; an effect the other way counts as inactive or inconclusive.
How the values were obtained:
[1] = qHTS assay to identify small molecule antagonists of the glucocorticoid receptor (GR) signaling pathway - cell viability counter screen (AID 720693); further: nearly all actives have a fitted effect of over 55% in size
[2] = qHTS assay for identifying genotoxic compounds that show differential cytotoxicity against isogenic chicken DT40 cell lines with known DNA damage response pathways - Rev3 mutant cell line (AID 743014); further: nearly all actives have a fitted effect of over 55% in size; further: potency means the concentration at half of the fitted maximal effect
[3] = qHTS assay for identifying genotoxic compounds that show differential cytotoxicity against isogenic chicken DT40 cell lines with known DNA damage response pathways - Rad54/Ku70 mutant cell line (AID 743015); further: nearly all actives have a fitted effect of over 60% in size; further: potency means the concentration at half of the fitted maximal effect
[4] = qHTS assay to identify small molecule antagonists of the androgen receptor (AR) signaling pathway - cell viability counter screen (AID 743033; further: nearly all actives have a fitted effect of over 45% in size)
[5] = qHTS assay to identify small molecule antagonists of the thyroid receptor (TR) signaling pathway - cell viability counter screen (AID 743064); further: nearly all actives have a fitted effect of over 50% in size; further: potency means the concentration at half of the fitted maximal effect
In short: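 In rat pituitary GH3.TRE-Luc reporter cells co-exposed to compound and 1 nM T3 for 23.5 h, cytotoxicity was assessed with CellTiter-Fluor in the same wells, read by fluorescence.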

[6] = qHTS assay to identify small molecule antagonists of the androgen receptor (AR) signaling pathway using the MDA cell line - cell viability counter screen (AID 743041; further: nearly all actives have a fitted effect of over 45% in size)
In short: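 qHTS viability read-out; MDA-kb2 AR-luc; R1881-stimulated; 16 h exposure at 37C, 0% CO2; CellTiter-Fluor, 30 min; fluorescence intensity.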

[7] = qHTS assay for identifying genotoxic compounds that show differential cytotoxicity against isogenic chicken DT40 cell lines with known DNA damage response pathways - wild type cell line (AID 743012); further: nearly all actives have a fitted effect of over 60% in size
In short: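 CellTiter-Glo luminescence readout of viability in wild type DT40 cells after 40 h compound exposure at 37 C/5% CO2; 300 cells/well; reagent incubated 30 min at room temperature before reading.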

[8] = target: Androgen receptor (Homo sapiens) (UniProt P10275); experiment: qHTS assay to identify small molecule antagonists of the androgen receptor (AR) signaling pathway (AID 743035; active means well fitted inhibition curve with a large enough effect in the signal ratio in the repeat runs, not every such curve was filed as active; the % refers to the signal ratio)
Androgen receptor (Homo sapiens), sequence (P10275 whole entry, looked up): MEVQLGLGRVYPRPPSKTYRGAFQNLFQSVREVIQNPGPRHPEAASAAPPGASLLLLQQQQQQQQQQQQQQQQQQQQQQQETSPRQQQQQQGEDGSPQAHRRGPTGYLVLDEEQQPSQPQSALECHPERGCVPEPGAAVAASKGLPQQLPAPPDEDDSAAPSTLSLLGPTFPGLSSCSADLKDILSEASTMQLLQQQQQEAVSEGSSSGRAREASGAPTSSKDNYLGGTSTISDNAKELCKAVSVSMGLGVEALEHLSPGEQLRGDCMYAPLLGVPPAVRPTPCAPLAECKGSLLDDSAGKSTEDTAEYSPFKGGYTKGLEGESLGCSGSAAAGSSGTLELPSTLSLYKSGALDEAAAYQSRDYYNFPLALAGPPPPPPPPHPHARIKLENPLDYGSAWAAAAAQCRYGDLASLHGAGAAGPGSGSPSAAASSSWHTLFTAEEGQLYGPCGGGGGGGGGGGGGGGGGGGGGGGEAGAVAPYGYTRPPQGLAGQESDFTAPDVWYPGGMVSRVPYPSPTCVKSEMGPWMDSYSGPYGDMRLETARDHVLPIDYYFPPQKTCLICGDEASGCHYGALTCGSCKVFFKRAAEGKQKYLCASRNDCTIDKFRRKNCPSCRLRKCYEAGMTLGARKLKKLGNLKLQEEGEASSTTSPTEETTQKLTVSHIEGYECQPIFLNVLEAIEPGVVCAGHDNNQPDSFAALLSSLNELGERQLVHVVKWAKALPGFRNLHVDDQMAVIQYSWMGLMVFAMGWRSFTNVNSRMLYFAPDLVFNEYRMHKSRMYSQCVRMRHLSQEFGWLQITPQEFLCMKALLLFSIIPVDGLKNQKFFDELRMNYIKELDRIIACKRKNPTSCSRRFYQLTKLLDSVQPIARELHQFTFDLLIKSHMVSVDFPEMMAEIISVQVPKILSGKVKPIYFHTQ
In short: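 AR-bla HEK293 reporter cells; 4 h settle at 37C/5% CO2; compound + R1881 agonist, 16 h at 37C; LiveBLAzer B/G FRET substrate 2 h RT; fluorescence intensity read. qHTS format.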

[9] = target: Androgen receptor (Homo sapiens) (UniProt P10275); experiment: qHTS assay to identify small molecule agonists of the androgen receptor (AR) signaling pathway using the MDA cell line (AID 743040; further: nearly all actives have a fitted effect of over 20% in size)
In short: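 Agonist activity is measured as luciferase luminescence in human MDA-kb2 cells whose MMTV reporter responds to both AR and GR. Compounds in DMSO incubate 16 h at 37C, 0% CO2, and ONE-Glo is read after 30 min.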

[10] = target: Androgen receptor (Homo sapiens) (UniProt P10275); experiment: qHTS assay to identify small molecule antagonists of the androgen receptor (AR) signaling pathway using the MDA cell line (AID 743042; further: nearly all actives have a fitted effect of over 55% in size)
In short: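 MDA-kb2 cells (human breast carcinoma, stably carrying an MMTV-luciferase reporter responsive to AR and GR) were plated at 3,000 cells/well and preincubated 5 hr at 37C, then given compound plus R1881 agonist for 16 h. ONE-Glo luminescence was read.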

Measured: Potency

O=Cc1ccccc1S(=O)(=O)O
inactive: [1] | [2] | [3] | [4] | [5]

C[C@@H]1NC(=O)[C@@H](N)CNC(=O)[C@H](C2CCNC(N)=N2)NC(=O)/C(=C/NC(N)=O)NC(=O)[C@H](CNC(=O)C[C@@H](N)CCCN)NC1=O (stereo not given in full)
inactive: [1] | [2] | [3] | [4] | [6] | [5]

CC1=C(O)C(=O)CO1
inactive: [1] | [2] | [3] | [4] | [6] | [5]

C[C@H]1COc2c(C3(N)CC3)c(F)cc3c(=O)c(C(=O)O)cn1c23
inactive: [1] | [2] | [3] | [6] | [5]

CC/C=C\CCCCCCCCCCOC(C)=O
inactive: [1] | [2] | [3] | [4] | [6] | [5]

CCCCCCCCCCCCCCBr
inactive: [1] | [2] | [3] | [4] | [5]

CCCCCCCC(=O)N(C)C
inactive: [1] | [2] | [3] | [6] | [5]

CC(C)(C)OC(=O)c1ccccc1C(=O)O
inactive: [1] | [2] | [3] | [4] | [6] | [5]

CCCC(=O)CC
inactive: [1] | [2] | [3] | [4] | [6] | [5]

CC(=O)SCC(CC(=O)c1ccc(C)cc1)C(=O)O (stereo not given)
inactive: [1] | [2] | [3] | [6] | [5]

Cc1ccc(OC(=O)CC(C)C)cc1
inactive: [1] | [2] | [4] | [6] | [5]

C=CCN(CC=C)CC=C
inactive: [1] | [2] | [3] | [4] | [6] | [5]

Nc1ccc(C(=O)NCC(=O)O)cc1
inactive: [1] | [3] | [4] | [5]

CCOCCOCCOC(C)=O
inactive: [7] | [2] | [3] | [4] | [5]

CC(C)C[P+](C)(CC(C)C)CC(C)C
inactive: [7] | [2] | [3] | [4] | [6] | [5]

CCN1CCN(C(=O)N[C@@H](C(=O)N[C@@H]2C(=O)N3C(C(=O)O)=C(CSc4nnnn4C)CS[C@H]23)c2ccc(O)cc2)C(=O)C1=O
inactive: [1] | [3] | [4] | [6] | [5]

CC(CC(=O)Cl)CC(C)(C)C (stereo not given)
inactive: [1] | [3] | [4] | [6] | [5]

CCO[Si](CC(C)C)(OCC)OCC
inactive: [7] | [3] | [6] | [5]

C[Si](C)(C)O[Si](O)(O)O
inactive: [1] | [5]
active: [2] 61.1 µM

CCCCN=C(N)N=C(N)N
inactive: [1] | [6] | [5]

COC(=O)C(c1ccccc1Cl)N1CCc2sccc2C1 (stereo not given)
inactive: [1] | [4] | [5]

CCCCCCC(O)CO (stereo not given)
inactive: [1] | [3] | [4] | [6]

CCC(C)c1nccnc1OC (stereo not given)
inactive: [1] | [6] | [5]

CC(C)(C)NCC(O)COc1cccc2c1CCC(=O)N2 (stereo not given)
not listed: [2] | [3] | [7]
inactive: all other assays above

N=C(N)N1CCc2ccccc2C1
inactive: [1] | [3] | [4] | [6] | [5]

Cc1cccc(N)n1
inactive: [1] | [4] | [6] | [5]

CCOC(=O)c1ccc(N(C)C)cc1
inactive: [1] | [3] | [4] | [6]

CCO/C=C1\N=C(c2ccccc2)OC1=O
inactive: [1] | [4] | [6]
active: [3] 48.4 µM | [5] 68.3 µM

C=C(C)C(=O)OCCOC1CC2CC1C1C=CCC21 (stereo not given)
inactive: [1] | [4] | [6] | [5]

BrCCOc1ccccc1
inactive: [1] | [3] | [4] | [6] | [5]

CCCCc1ccc(Cl)cc1
inactive: [1] | [3] | [4] | [6] | [5]

CCOC(=O)COc1ccc2c(C)c(CCN(CC)CC)c(=O)oc2c1Cl
inactive: [1] | [4]

CC(C)(O)CCCC1=CCC(C=O)CC1 (stereo not given)
inactive: [1] | [4] | [6] | [5]

CN(C)c1ccncc1
inactive: [1] | [4] | [6] | [5]

N#CC1(N)CCCCC1
inactive: [1] | [3] | [4] | [6] | [5]

C=CC(=O)OCCOCCOCC
inactive: [3] | [4] | [6] | [5]

CC/C=C\CCOC(=O)c1ccccc1
not listed: [2] | [7] | [8]
inactive: all other assays above

CCCCCC(=O)CC
inactive: [1] | [3] | [4] | [6] | [5]

O=S(=O)(O)c1cc(I)c(O)c2ncccc12
inactive: [1] | [4] | [6] | [5]

Cc1nc2ccc(Cl)cc2[nH]1
inactive: [1] | [3] | [4] | [6] | [5]

CN(C)c1cc(NC(=O)CNC(C)(C)C)c(O)c2c1C[C@H]1C[C@H]3[C@H](N(C)C)C(=O)C(C(N)=O)=C(O)[C@@]3(O)C(=O)C1=C2O
not listed: [2] | [5] | [7]
inactive: all other assays above

Cc1ccc2ccccc2n1
inactive: [1] | [3] | [4] | [6] | [5]

CCCCCCCCCCCCCCCC/C=C/C1CC(=O)OC1=O (stereo not given)
inactive: [1] | [2] | [6]

COC(=O)/C=C(\C)CCC=C(C)C
inactive: [1] | [4] | [6] | [5]

CCCC(=O)C(CC)Sc1ccoc1C (stereo not given)
not listed: [2] | [3] | [7]
inactive: all other assays above

CC(=O)c1ccc2ccc3ccccc3c2c1
inactive: [1] | [4] | [6] | [5]

CC(=O)OC/C=C(/C)CCC=C(C)C
inactive: [1] | [3] | [4] | [6] | [5]
